An excerpt weighted towards active compounds, which were near 3.4% of everything screened.
rRNA inh HTS – inhibits bacterial ribosomal RNA function over humanized ribosomes | E. coli WT GFP vs humanized-ribosome RFP mutants, fluorescence, 24 h; hits give low values; DMSO median 0, no signal -100 | GFP signal change (wild-type ribosome), % (no concentration beside the values) | actives 1.6% (n = 350,000) | AID 720706;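 active means significant combined selectivity score with lowered wild-type GFP, culture density cut under 30%, mutant RFP and density less affected; inactive means any of these conditions unmet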
SIRT5 inh – sirtuin-5 (human) deacylase inhibition; Q9NXA8; inhibition, % at 15 µM; actives 1.1% (n = 330,000); AID 652115; Purified SirT5, succinyl-peptide AMC, trypsin-coupled fluorescence; in the data active means inhibition above about 15%; inconclusive means no clear call, values can overlap the other calls
Target sequence (Q9NXA8 whole entry, looked up): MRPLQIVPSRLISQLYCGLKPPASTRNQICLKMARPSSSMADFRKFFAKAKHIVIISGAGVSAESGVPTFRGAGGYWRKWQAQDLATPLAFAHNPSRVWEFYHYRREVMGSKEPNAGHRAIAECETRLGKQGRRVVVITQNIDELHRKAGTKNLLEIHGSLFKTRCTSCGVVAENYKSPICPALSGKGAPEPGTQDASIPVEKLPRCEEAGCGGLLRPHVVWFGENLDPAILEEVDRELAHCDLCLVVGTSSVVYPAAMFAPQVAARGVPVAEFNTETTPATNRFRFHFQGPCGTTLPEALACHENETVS
PAX8 inh HTS – inhibitors of PAX8 transcriptional activity in RMG-I cells; actives 1.2% (n = 360,000); AID 652154; RMG-I TPO-luciferase reporter, SteadyGlo, 24 h; inhibition, % at 12.6 µM;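 active means mean replicate inhibition at least 60% with every replicate also reaching 60%; inconclusive means only one of the two criteria is met; inactive means mean below 60% and not all replicates reaching 60%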;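 further: luciferase light reporting Pax8 driven TPO promoter activity; plate controls were median of neutral control wells for no effect and mitoxantrone controls for full effect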
PGC1a acetyl inh – PGC1a acetylation modulation, inhibitor mode; U2OS PGC1a acetylation, AlphaScreen anti-acetyl-lysine; with virally co-expressed GCN5 acetyltransferase; actives 0.17% (n = 350,000); AID 651687; inhibition, % at 15.6 µM;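 active means every replicate shows inhibition of at least 40%; inconclusive means mean inhibition at least 40% but some replicate below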;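 further: 0% = neutral control wells and 100% = positive control wells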
LGR2 antag – blocks bursicon-induced cAMP signaling via Drosophila LGR2 | actives 0.35% (n = 380,000) | HEK293 LGR2, CRE-luciferase, bursicon-stimulated, 4 h | inhibition, % at 9.99 µM | AID 720647;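 active means drop in luminescence signal, shown as inhibition above about 50% in the replicate tests, limit read from the data, passing the limit was not always enough; inconclusive means probably only some replicates passing the limit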;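 further: agonist challenge used bursicon conditioned medium at about half maximal strength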
EWS-Fli block – EWS/Fli transcriptional activity inhibition; A673 NR0B1-luciferase reporter, viability-normalised; actives 0.67% (n = 350,000); inhibition, % at 12.6 µM; AID 651661;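 active means mean inhibition of at least 50% after viability correction, with every replicate also passing that limit; inconclusive means mean reaches 50% but only one of two replicates passes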;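 further: firefly luciferase signal divided by Alamar Blue viability fluorescence both relative to DMSO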
* marks the source's active call; other numbers are inactive results; ? = inconclusive; . = no result shown.

SMILES	rRNA inh HTS	SIRT5 inh	PAX8 inh HTS	PGC1a acetyl inh	LGR2 antag	EWS-Fli block
CC(C)C1C(=O)N(Cc2cn(Cc3ccco3)nn2)CCS(=O)(=O)N1Cc1ccc(-c2cccc(N(C)C)c2)cc1 (stereo not given)	4	.	22	10	-18	4
COc1ccccc1-c1ccc2n(c1=O)C[C@@H]1[C@@H](CO)[C@H](C(=O)N3CCCCC3)[C@H]2N1CC1CC1	1	20*	-5	.	-6	-4
O=C(CN1CCOCC1)N[C@H]1CC[C@H](CCn2cc(C3CCCC3)nn2)O[C@@H]1CO	4	1	0	1	14	.
CC(C)c1nnc(NC(=O)C2CCN(C(=O)Nc3ccc(Cl)cc3)CC2)s1	-23*	-4	2	8	-2	-28
C[C@H](CO)N1C[C@H](C)[C@@H](CN(C)CC2CC2)Oc2c(NC(=O)Nc3cccc4ccccc34)cccc2C1=O	.	-1	16	-4	.	12
COc1ccc(S(=O)(=O)N(C)[C@H]2C[C@H]3c4cc(Oc5ccccc5C)ccc4CCN3C(=O)[C@H]2[C@H](C)O)cc1	10	17*	34	7	14	16
C[C@H](CO)N1C[C@H](C)[C@@H](CN(C)S(C)(=O)=O)Oc2ncc(C#CCN(C)C)cc2C1=O	6	1	.	4	-1	-12
O=C(C[C@@H]1C[C@@H]2c3cc(NC(=O)C4CCOCC4)ccc3O[C@@H]2[C@@H](CO)O1)NCC1CC1	2	-11	0	10	9	2
C[C@H](CO)N1C[C@H](C)[C@H](CN(C)C(=O)Nc2ccc3c(c2)OCO3)Oc2ccc(NC(=O)Cn3cnnn3)cc2CC1=O	0	-1	14	6	21	-17
CCC(=O)N1CC2(C1)CN(Cc1ccccc1Cl)[C@H](CO)c1[nH]c3cc(OC)ccc3c12	-3	.	.	-4	1	-3
CN1C(=O)c2cc(NC(=O)C3CCOCC3)ccc2OC[C@@H]2O[C@H](CC(=O)O)CC[C@@H]21	0	.	16	4	-11	-1
CS(=O)(=O)Nc1ccc2c(c1)[C@@H]1C[C@@H](CC(=O)NCc3ccc(Oc4ccccc4)cc3)O[C@H](CO)[C@@H]1O2	6	-3	31	-6	-12	53*
COc1ccccc1NC(=O)COc1ccc2ccccc2c1	-31*	-2	6	.	-6	-3
CCS(=O)(=O)N1CCC2(CC1)CN(C(=O)Nc1cccc(F)c1)[C@@H](CO)c1c2c2ccc(OC)cc2n1C	-2	6	.	-3	12	7
C/C(=N/Nc1ccccc1[N+](=O)[O-])c1ccc([N+](=O)[O-])cc1	3	1	5	.	-1	7
C[C@H](O)C#Cc1cnc2c(c1)C(=O)N([C@@H](C)CO)C[C@@H](C)[C@H](CN(C)CC1CCCCC1)O2	4	-2	4	5	24	2
C[C@@H]1CN([C@@H](C)CO)C(=O)Cc2cc(NS(=O)(=O)c3ccccc3)ccc2O[C@H]1CN(C)CC1CCCCC1	-2	19*	24	.	-7	22
Cc1ccccc1-c1ccccc1[C@H]1[C@@H](C#N)N(C(=O)c2ccccc2)[C@@H]1CO	.	26*	.	-31	.	2
CCC/C(=C1/c2ccccc2C(=O)N1c1ccccc1)c1ccc2c(c1)OCO2	-19	.	4	-19	-1	4
O=C(N/N=C/c1cccc([N+](=O)[O-])c1O)c1cccs1	5	0	16	.	-1	69*
C[C@@H]1CC=CC[C@H](c2ccc(F)cc2)NC(=O)[C@H](C)N(C)C(=O)c2ccccc2O1 (mixture of isomers)	1	.	.	.	.	.
C[C@@H]1CN([C@@H](C)CO)S(=O)(=O)c2ccc(C#CC(C)(C)O)cc2O[C@H]1CN(C)C(=O)C1CCC1	1	-2	.	4	-10	3
CC(C)(O)C#Cc1ccc(N2C(c3ccsc3)=Cc3ccc(F)cc3C2c2c[nH]c3ccc(C#N)cc23)cc1 (stereo not given)	-41	-2	21	.	3	-14
O=C(C[C@H]1CC[C@H]2[C@@H](COC[C@@H](O)CN2C(=O)c2ccccc2)O1)Nc1nccs1	0	6	-7	-9	6	-15
CC(C)NC(=O)N1CC2(C1)[C@H](c1ccccc1)[C@@H](CO)N2C(=O)C1CCC1	1	0	.	-1	-5	-7
SMILES	rRNA inh HTS	SIRT5 inh	PAX8 inh HTS	PGC1a acetyl inh	LGR2 antag	EWS-Fli block
O=C(COC(=O)c1ccccc1[N+](=O)[O-])c1ccc2c(c1)OCO2	9	2	-202	3	85*	-18
CO[C@@H](CN(C)Cc1nccs1)[C@H](C)CN([C@@H](C)CO)S(=O)(=O)c1ccc(F)cc1	0	-2	.	9	-1	0
CC(C)CC#Cc1ccc2c(c1)O[C@@H](CN(C)CC1CCOCC1)[C@H](C)CN([C@H](C)CO)S2(=O)=O	-17	17*	.	4	-3	42
CC1=C(C(=O)N(C)C)CC(CC(=O)NCC2CCCCC2)C(=O)N1CCC1=CCCCC1 (stereo not given)	.	-5	7	14	.	0
COc1cccc(NC(=O)COC(=O)c2sccc2C)c1	-21*	.	-186	-3	-115	-89
CC1Cc2ccccc2N1C(=S)NC(=O)c1ccco1 (stereo not given)	-27*	1	-3	-2	11	5
COc1ccc(NC(=O)N(C)C[C@H]2Oc3ccc(NC(=O)NC4CCCCC4)cc3CC(=O)N([C@@H](C)CO)C[C@H]2C)cc1	3	.	-16	-24	-11	-8
COc1ccc(/C=C/c2cc(C(=O)O)c3ccccc3n2)cc1	15	2	9	8	7	70*
CC(C)CCN(C(=O)Nc1ccc(Cl)cc1)C1CCN(C(C)C)CC1	-35*	0	-16	2	-11	14
COc1ccc(C(=O)O)cc1S(=O)(=O)N(C)CCc1cccnc1	.	.	.	0	.	.
Cc1ccc(S(=O)(=O)Nc2ccc3c(c2)C(=O)N([C@@H](C)CO)C[C@@H](C)[C@@H](CN(C)S(=O)(=O)c2ccc(Cl)cc2)OCCCC[C@H](C)O3)cc1	4	.	46	-3	24	0
C=CCOc1c(Br)cc(C2C3=C(CCCC3=O)N(C)C3=C2C(=O)CCC3)cc1OCC	-34*	-11	7	.	5	-5
C[C@@H]1CN([C@H](C)CO)C(=O)c2ccccc2-c2ccccc2CO[C@@H]1CN(C)Cc1ccccc1C(F)(F)F	-1	9	75*	-39	3	23
CCOCCOC(=O)c1[nH]c2c(c1C)C(=O)CC(c1cccs1)C2 (stereo not given)	12	-4	60	-6	-20	53*
CCCCNC(=O)C(Sc1ccccc1)c1ccccc1 (stereo not given)	-8	.	145*	3	.	-9
C[C@H](CO)N1C[C@H](C)[C@@H](CN(C)C(=O)CCC(F)(F)F)OCCCC[C@H](C)Oc2ccc(NC(=O)c3ccccc3)cc2C1=O	-1	5	7	3	6	6

Screening data deposited in PubChem BioAssay by Broad Institute.
